From ChEMBL document CHEMBL3988442, “University of Dundee, Small-Polar-MMV Screening Library” (2021) come the findings set out here.

What all share (set-up): scale not given: direction of the effect not stated beside the values
The target of assay [1] is Protein translocase subunit SecA (Escherichia coli (strain K12)) (UniProt P10408). The assay can be described thus: Assay to Identify E. coli SecA ATPase Inhibitors. It is filed as functional. Conditions: 30 µM.
Assay [2] addresses T1, Ubiquitin-activating enzyme e1, putative (Leishmania donovani (strain BPK282A1)) (UniProt E9BSI1).
T1 sequence (whole entry): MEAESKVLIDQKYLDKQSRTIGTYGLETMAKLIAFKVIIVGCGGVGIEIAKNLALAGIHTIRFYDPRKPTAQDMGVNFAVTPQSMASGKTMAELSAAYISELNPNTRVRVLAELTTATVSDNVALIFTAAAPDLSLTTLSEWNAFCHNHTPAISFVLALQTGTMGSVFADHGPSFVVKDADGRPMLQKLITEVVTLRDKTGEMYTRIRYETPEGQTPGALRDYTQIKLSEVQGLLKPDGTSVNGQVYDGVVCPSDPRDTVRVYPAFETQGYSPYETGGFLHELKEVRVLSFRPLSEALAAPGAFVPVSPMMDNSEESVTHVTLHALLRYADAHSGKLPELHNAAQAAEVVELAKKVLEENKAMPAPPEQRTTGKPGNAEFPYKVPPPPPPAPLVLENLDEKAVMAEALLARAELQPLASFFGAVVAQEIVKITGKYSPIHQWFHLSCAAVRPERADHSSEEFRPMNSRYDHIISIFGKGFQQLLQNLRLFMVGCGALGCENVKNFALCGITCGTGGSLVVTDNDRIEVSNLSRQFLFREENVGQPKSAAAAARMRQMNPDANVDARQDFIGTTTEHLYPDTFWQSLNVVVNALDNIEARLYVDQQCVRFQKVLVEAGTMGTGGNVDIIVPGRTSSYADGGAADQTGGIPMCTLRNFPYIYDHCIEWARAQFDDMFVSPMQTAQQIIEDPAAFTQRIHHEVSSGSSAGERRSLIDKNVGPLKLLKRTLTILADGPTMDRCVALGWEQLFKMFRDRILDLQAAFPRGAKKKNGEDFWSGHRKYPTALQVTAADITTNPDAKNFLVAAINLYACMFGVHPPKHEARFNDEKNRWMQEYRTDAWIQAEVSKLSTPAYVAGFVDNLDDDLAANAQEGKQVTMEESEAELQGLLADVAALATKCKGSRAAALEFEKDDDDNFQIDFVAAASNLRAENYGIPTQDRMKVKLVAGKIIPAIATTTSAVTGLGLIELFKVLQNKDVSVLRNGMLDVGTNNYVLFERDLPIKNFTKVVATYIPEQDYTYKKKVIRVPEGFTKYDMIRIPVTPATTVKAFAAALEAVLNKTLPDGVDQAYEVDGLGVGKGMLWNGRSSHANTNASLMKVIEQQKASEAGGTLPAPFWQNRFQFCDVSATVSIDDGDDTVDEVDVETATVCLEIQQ
The assay can be described thus: Leishmania donovani Ubiquitin Activating Enzyme (LdE1). In kind it is functional. Conditions: 30 µM.

In assay [3] the target is AMP-activated protein kinase, AMPK (Homo sapiens) (UniProt P54646+O43741+P54619+Q9UGJ0+Q9Y478+Q13131+Q9UGI9). Nature of the assay: AMP-dependent Kinase enzyme assay. An in vitro enzyme assay that detects ADP turnover that is directly proportional to AMPK activity. This uses naive AMPK that is activated during the assay with MK-8722. In kind it is functional. As to conditions: 30 µM.

The target of assay [4] is Sialic acid-binding Ig-like lectin 9 (Homo sapiens) (UniProt Q9Y336). The assay can be described thus: Hs-Siglec9 ALPHAscreen SOP 20170721. As to conditions: 10 µM. (In Alpha technology, singlet oxygen from a donor bead excites a nearby acceptor bead.)
Chain of Sialic acid-binding Ig-like lectin 9 (Homo sapiens) (Q9Y336 whole entry): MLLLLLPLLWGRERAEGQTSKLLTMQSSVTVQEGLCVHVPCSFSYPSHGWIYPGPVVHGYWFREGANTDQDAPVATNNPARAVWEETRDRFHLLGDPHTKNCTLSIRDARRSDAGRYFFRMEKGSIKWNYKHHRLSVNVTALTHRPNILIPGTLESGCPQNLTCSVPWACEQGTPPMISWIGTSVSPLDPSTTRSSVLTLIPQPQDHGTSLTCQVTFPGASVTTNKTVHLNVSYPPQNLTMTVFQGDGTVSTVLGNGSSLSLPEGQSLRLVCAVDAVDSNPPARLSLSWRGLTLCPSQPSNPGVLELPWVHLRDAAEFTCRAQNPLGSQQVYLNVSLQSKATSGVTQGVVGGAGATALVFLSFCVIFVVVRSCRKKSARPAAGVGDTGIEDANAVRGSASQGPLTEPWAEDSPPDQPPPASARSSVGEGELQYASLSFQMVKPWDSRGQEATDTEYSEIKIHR
The test system of another assay is Trypanosoma cruzi. The assay can be described thus: Trypanosoma cruzi phosphomannomutase and mannose-1-phosphate guanylyltransferase assay. It is filed as functional. Conditions: 10 µM.
In assay [5] the target is T2, Arginase-2, mitochondrial (Homo sapiens) (UniProt P78540).
T2 sequence (whole entry): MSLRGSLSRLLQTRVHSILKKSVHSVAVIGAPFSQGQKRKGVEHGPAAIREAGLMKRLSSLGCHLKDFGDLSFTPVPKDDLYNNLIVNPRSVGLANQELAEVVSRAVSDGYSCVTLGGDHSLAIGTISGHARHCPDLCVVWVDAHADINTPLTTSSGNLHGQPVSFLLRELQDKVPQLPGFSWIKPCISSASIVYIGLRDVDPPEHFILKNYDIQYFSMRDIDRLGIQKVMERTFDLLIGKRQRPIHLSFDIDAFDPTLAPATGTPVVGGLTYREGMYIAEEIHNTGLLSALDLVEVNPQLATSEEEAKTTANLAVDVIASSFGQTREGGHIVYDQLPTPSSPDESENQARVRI
The assay can be described thus: in vitro enzyme assay to detect the production of urea directly proportional to the activity of Arginase II. Note: in the data most compounds retested in dose-response had high values. It is filed as functional. As to conditions: 33.3 µM.

Assay [6] deals with T3, Proteasome subunit beta (Trypanosoma cruzi) (UniProt O96673).
T3 sequence (whole entry): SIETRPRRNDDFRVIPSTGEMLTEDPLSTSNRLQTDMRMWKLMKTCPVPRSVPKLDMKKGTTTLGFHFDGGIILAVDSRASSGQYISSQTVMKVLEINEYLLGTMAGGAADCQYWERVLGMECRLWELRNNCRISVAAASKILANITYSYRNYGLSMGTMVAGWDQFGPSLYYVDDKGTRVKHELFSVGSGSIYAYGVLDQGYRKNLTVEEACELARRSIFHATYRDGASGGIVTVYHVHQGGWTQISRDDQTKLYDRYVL
The assay can be described thus: Trypanosoma cruzi proteasome chymotrypsin-like activity (TcProtChymo) assay. Note: in the data most compounds retested in dose-response had high values. Conditions: 9.37 µM. It is filed as functional.

The species named for another assay is Homo sapiens. Nature of the assay: To identify inhibition of the IFN signalling (Jak-Stat) pathway via expression of an eGFP reporter gene under the control of an IFN-stimulated response element (ISRE) containing MxA promoter. Conditions: 30 µM. In kind it is functional.
For assay [7], the target named is T4, Tyrosyl-tRNA synthetase, putative (Trypanosoma cruzi (strain CL Brener)) (UniProt Q4DSP6).
T4 sequence (whole entry): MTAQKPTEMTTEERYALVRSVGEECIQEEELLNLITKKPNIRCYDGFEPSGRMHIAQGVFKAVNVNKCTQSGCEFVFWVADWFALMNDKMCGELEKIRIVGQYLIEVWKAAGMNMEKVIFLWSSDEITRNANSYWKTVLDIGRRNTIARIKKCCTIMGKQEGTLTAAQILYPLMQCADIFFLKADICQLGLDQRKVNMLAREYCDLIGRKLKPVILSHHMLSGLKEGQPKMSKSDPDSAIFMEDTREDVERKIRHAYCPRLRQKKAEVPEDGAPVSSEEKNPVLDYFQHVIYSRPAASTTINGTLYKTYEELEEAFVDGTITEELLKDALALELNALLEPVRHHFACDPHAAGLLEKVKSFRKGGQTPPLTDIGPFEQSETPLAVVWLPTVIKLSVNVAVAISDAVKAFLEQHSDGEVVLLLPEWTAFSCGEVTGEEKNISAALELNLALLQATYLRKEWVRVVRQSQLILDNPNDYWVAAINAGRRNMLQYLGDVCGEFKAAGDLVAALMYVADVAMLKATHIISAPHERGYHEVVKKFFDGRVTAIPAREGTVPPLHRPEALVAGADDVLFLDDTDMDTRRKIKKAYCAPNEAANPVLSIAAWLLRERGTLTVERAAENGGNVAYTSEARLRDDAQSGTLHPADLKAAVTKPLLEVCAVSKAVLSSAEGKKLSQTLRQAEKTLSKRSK
The assay can be described thus: Trypanosoma cruzi tyrosyl tRNA synthetase (TcYRS) _High Tyrosine SOP. Note: in the data most compounds retested in dose-response had high values. It is filed as functional. Conditions: 30 µM.

Assay [8] concerns the target T4, Tyrosyl-tRNA synthetase, putative (Trypanosoma cruzi (strain CL Brener)). Nature of the assay: Trypanosoma cruzi tyrosyl tRNA synthetase (TcYRS) SOP. It is filed as functional. Conditions: 30 µM.
Assay [9] has as its target Chromo domain-containing protein 1 (Saccharomyces cerevisiae (strain ATCC 204508 / S288c) (Baker's yeast)) (UniProt P32657). Nature of the assay: ScCHD-1 Enzyme Inhibition Assay. Note: in the data most compounds retested in dose-response had high values. As to conditions: 30 µM. It is filed as functional.

For some of these results: Measured potencies and affinities stand elsewhere.

Chain of Chromo domain-containing protein 1 (Saccharomyces cerevisiae (strain ATCC 204508 / S288c) (Baker's yeast)) (P32657 whole entry, the tested form may be a part): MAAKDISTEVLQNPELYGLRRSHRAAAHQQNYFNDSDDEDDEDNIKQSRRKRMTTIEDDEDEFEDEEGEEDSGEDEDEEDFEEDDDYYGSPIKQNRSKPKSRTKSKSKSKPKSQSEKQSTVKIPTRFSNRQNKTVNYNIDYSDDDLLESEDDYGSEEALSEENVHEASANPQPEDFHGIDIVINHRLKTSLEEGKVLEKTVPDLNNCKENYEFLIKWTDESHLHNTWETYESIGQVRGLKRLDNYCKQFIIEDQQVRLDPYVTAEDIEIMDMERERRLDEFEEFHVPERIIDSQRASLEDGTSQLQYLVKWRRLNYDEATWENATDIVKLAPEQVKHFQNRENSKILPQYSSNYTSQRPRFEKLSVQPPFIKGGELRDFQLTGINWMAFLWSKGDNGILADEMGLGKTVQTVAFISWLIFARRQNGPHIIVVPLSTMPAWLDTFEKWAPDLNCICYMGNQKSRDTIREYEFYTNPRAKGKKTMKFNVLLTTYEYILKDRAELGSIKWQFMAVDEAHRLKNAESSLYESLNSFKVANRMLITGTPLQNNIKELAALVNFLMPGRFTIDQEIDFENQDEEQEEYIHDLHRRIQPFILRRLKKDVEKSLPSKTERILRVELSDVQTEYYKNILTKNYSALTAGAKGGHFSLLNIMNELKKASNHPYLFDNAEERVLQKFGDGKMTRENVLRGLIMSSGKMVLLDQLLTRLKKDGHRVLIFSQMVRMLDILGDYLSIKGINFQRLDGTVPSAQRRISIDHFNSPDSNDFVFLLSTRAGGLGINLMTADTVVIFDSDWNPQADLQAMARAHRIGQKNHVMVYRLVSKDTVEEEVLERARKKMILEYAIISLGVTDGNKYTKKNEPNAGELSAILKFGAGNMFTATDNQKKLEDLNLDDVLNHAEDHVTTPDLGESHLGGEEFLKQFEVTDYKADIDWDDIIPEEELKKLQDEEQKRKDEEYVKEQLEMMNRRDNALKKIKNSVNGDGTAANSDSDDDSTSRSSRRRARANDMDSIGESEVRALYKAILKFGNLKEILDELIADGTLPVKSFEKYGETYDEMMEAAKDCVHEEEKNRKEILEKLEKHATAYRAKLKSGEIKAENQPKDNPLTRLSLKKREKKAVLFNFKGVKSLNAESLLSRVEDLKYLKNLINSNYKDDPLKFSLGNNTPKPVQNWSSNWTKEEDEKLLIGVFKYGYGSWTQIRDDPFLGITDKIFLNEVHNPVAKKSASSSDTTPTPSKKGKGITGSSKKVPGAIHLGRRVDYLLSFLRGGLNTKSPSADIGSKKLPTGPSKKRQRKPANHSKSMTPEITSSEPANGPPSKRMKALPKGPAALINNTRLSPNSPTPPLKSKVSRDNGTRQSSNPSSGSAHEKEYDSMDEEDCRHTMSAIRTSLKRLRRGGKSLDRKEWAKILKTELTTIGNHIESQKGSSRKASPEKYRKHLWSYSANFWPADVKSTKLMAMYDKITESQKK
Chain of Protein translocase subunit SecA (Escherichia coli (strain K12)) (P10408 whole entry): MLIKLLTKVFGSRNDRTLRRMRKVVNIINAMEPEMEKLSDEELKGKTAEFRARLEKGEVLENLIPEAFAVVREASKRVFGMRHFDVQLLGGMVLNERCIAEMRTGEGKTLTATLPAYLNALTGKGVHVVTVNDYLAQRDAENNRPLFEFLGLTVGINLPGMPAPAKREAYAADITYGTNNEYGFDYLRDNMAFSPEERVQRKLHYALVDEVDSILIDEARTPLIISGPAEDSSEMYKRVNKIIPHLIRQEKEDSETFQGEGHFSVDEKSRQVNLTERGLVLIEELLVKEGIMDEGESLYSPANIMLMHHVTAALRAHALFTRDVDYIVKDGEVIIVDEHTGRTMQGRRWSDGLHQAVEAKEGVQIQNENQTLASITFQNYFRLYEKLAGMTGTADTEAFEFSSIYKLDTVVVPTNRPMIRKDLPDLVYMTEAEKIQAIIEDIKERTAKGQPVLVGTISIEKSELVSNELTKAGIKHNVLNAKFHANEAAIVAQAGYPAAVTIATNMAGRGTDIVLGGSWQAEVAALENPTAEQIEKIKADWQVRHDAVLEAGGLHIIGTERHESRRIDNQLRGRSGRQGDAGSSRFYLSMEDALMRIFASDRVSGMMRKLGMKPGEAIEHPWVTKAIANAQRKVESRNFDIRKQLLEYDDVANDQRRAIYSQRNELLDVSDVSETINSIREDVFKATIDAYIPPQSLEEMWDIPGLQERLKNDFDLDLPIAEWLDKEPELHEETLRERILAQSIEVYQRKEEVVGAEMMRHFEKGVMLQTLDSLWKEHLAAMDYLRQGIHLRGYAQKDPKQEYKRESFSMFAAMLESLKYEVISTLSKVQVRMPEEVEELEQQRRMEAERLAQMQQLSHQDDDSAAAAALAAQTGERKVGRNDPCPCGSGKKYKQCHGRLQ

Turning to `CC(O)CN1CCN(C(=O)c2ccn(-c3cccc(Cl)c3)n2)CC1` (stereo not drawn), the Percent Effect in assay [1] is -5.56%; in [2], -2.6%; in assay [3], 12.7%; in assay [4], -7.86%; in the assay with Trypanosoma cruzi, -6.93%; in assay [5], 1.07%. The Percent Effect in assay [6] is 1.18%; in the assay listed under Homo sapiens it was 26.4%; in assay [7], -1.94%; in assay [8], -9.76%; in assay [9], -1.68%.
`CCOCC(=O)N1CCC(Oc2ccc(C(F)(F)F)cn2)CC1`: the Percent Effect is 0.852% in assay [1]; 5.2% in [2]; 2.97% in assay [3]; 4.76% in [4]; -5.42% in the assay on Trypanosoma cruzi; 13.6% in assay [5]. For the same molecule, the Percent Effect is 15.1% in assay [6]; 12.1% in the assay listed under Homo sapiens; 0% in assay [7]; 3.85% in assay [8]; -4.83% in assay [9].
As to `O=C(Nc1nncs1)NC1CCc2ccccc21` (stereo not drawn), the Percent Effect in [1] was 0.119%; in assay [2], 5.48%; in [3], 1.57%; in assay [4], 3.21%; with Trypanosoma cruzi, -6.94%; in assay [5] it was -3.19%. Also, the Percent Effect in [6] was 8.13%; in the assay filed under Homo sapiens, 40.4%; in assay [7], 6.25%; in assay [8], 16.1%; in assay [9] it was -1.82%.
Take `c1cnc(NCc2noc3c2CN(C2CCOCC2)CC3)nc1`: the Percent Effect in [1] is -4.67%; in [2] it was 18.7%; in assay [3], -2.09%; in [4], -2.32%; in the assay with Trypanosoma cruzi, 3.86%; in [5] it was -46.8%. In addition, the Percent Effect was 15.7% in assay [6]; -2.62% in the assay filed under Homo sapiens; 7.29% in assay [7]; 22.5% in assay [8]; -7.21% in assay [9].
`CCCc1nc(CN2CCN(CC(O)c3ccccc3)CC2)no1` (stereo not drawn): the Percent Effect in [1] is -2.75%; in [2] it was 11.4%; in assay [3] it was -0.305%; in [4] it was 1.98%; in the assay on Trypanosoma cruzi, -1.54%; in assay [5], 4.09%. Also, the Percent Effect in assay [6] is 8.23%; in the assay listed under Homo sapiens, 7.59%; in assay [7], 5.21%; in [8], -2.53%; in [9], -26.1%.
As to `CCSCCNC(=O)C(c1cccc(C)c1)N(C)C` (stereo not drawn), the Percent Effect in assay [1] turned out to be 0.71%; in assay [2], 16.2%; in assay [3], 4.54%; in assay [4] it was 18.5%; in the assay with Trypanosoma cruzi, 4.83%; in [5] it was 1.43%. Also, the Percent Effect in [6] is 12.1%; in the assay listed under Homo sapiens, 20.1%; in assay [7] it was 6.88%; in assay [8], 17.1%; in assay [9], -11.3%.
For the molecule `CCCc1ncc(C(=O)N2CCOC(c3nc(C)n[nH]3)C2)s1` (stereo not drawn), the Percent Effect in assay [1] is -2.75%; in assay [2], -3.8%; in assay [3], 4.69%; in assay [4], 3.58%; with Trypanosoma cruzi, -6.46%; in assay [5], 7.1%. Further, the Percent Effect in [6] was 5.66%; in the assay listed under Homo sapiens, 11.7%; in assay [7] it was 1.04%; in assay [8], -2.53%; in assay [9], 9.76%.
Consider `CN(C)CCn1c(=O)oc2ccc(NC(=O)c3cc(Cl)c[nH]3)cc21`, for which the Percent Effect was -3.23% in assay [1]; 2.67% in assay [2]; 0.098% in assay [3]; 6.1% in [4]; -3.41% in the assay with Trypanosoma cruzi; 4.17% in assay [5]. For the same molecule, the Percent Effect in assay [6] is 13.6%; in the assay filed under Homo sapiens it was 10.7%; in assay [7], 19.1%; in assay [8], 21%; in assay [9] it was -7.97%.
